Results on 32 compounds are retold here after PubChem BioAssay (EPA / NIEHS).

In experiment [1] the test system is Thyroperoxidase (TPO), gene 445522. The experiment can be described thus: CCTE_Simmons_GUA_TPO: CCTE's Guaiacol Assay for Thyroperoxidase (TPO) Inhibition, Simmons Lab (AID 2283750). The procedure, abridged: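 Porcine thyroid microsomes (25 ug) in 200mM potassium phosphate, preincubated 30 s at 37C with compound (8 concentrations, 5 nM–87.5 uM) and 35mM guaiacol; 1mM H2O2 starts reaction. Absorbance change at 450nm over first 80 s; loss of signal versus DMSO, three replicates.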

A short description of experiment [2]: ArunA_CellTiter_hNC: Viability Assessment in the ArunA Biomedical's Oris Neural Crest (hNC) Cell Migration Assay (AID 2283752). Summed up:
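hNC cells (H9 ESC-derived), 60,000/well, Matrigel, LIF + bFGF medium; 16 h 37C attachment; 72 h compound in test medium; CellTiter Aqueous One read-out; loss-of-signal vs DMSO baseline.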

A short description of experiment [3]: ArunA_CellTiter_hNP: Viability Assessment in the ArunA Biomedical's Oris Neural Crest (hNC) Cell Migration Assay (AID 2283753). Summed up:
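Viability read with CellTiter 96 Aqueous One after 72 h chemical exposure of human hNP1 neuroprogenitors, which were plated on Matrigel in LIF/bFGF medium 16 h beforehand. Endpoint fitted in positive direction relative to DMSO.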

Experiment [4] in a line: ArunA_Migration_hNP: ArunA Biomedical's Oris Neuroprogenitor (hNP) Cell Migration Assay (AID 2283754). The procedure, abridged: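 Readout is calcein-AM fluorescence (ex494/em517) of cells migrating into the detection zone, relative to DMSO. hNP1 cells (H9-derived) grown on Matrigel behind stoppers 16 h, then stoppers pulled and chemical applied 72 h; cytochalasin D as control.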

Experiment [5] is described as follows: ArunA_NOG_NeuritesPerNeuron: ArunA Biomedical's Neurite Outgrowth (NOG) Assay for Neurites Per Neuron (AID 2283758). The procedure, abridged: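 Differentiated human H9-derived neurons exposed to chemicals for 48 h from seeding, then stained with Hoechst and βIII-tubulin/DyLight 488. Automated imaging counted neurites (processes >10 um) per valid neuron; loss of signal versus DMSO scored.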

The target of experiment [6] is zebrafish Estrogen Receptor (ESR1), esr1 (gene 259252) (UniProt P57717). Briefly: ATG_zfER1_XSP1: Attagene TRANS-FACTORIAL Multi-Species (XSP1) HepG2 Assay for zebrafish Estrogen Receptor (ESR1) (AID 2283772). Summed up: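 Reporter mRNA induction, gauged via RT-PCR/capillary electrophoresis fluorescence relative to DMSO controls, in HepG2 cells transiently carrying GAL4-UAS reporter units; 24 h dosing.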

The test system of experiment [7] is chicken Androgen Receptor (AR), gene 422165. The experiment can be described thus: ATG_chAR_XSP1: Attagene TRANS-FACTORIAL Multi-Species (XSP1) HepG2 Assay for chicken Androgen Receptor (AR) (AID 2283768). The procedure, abridged: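 Reporter mRNA read by RT-PCR with fluorescent labelling and capillary electrophoresis 24 h after chemical dosing of transiently transfected HepG2 cells. Chicken AR-Gal4 chimera, partially stimulated with 3 nM 6-alpha-fluorotestosterone; activity fitted upward relative to DMSO.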

Read-out in experiment [8]: glucuronosyltransferase (UGT1A1), UGT1A1 (gene 54658)
Briefly: CLD_UGT1A1_48hr: CellzDirect (CLD) Gene Expression Assay for glucuronosyltransferase (UGT1A1) at 48 hours (AID 2283709).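 Note: actives increase expression relative to DMSO so potency refers to induction.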 The procedure, abridged: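 Quantitative nuclease protection assay (chemiluminescent) for UGT1A1 mRNA at 48 h in human hepatocyte cultures from two donors, redosed daily with fresh solutions. Induction fitted relative to 0.2% DMSO; phase-contrast morphology annotated cytotoxicity.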

Experiment [9] in a line: CEETOX_H295R_MTT_cell_viability: Viability Assessment in the CeeTox HT-H295R MTT Assay (AID 2283718; active = hit-call score of the fitted dose curve at least 0.9, where 1 is the maximum; inactive = score below 0.9;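 for AC50: curve fitted both ways so AC50 may mark viability loss or gain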). The procedure, abridged:
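Human H295R adrenal cells, prestimulated 48 h with 10 uM forskolin, were exposed 48 h to chemicals in 0.1% DMSO. Viability was measured in the same wells by MTT (0.5 mg/ml, 4 h, 37 C), absorbance 570/650 nm, as percent of controls.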

The nature of experiment [10]: Tanguay_ZF_120hpf_ActivityScore_legacy: (Legacy) Oregon State University Tanguay Lab 120 Hour Post-fertilization zebrafish Assay Score for Activity (AID 2283742).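 For AC50: dechorionated Tropical 5D wild-type zebrafish embryos held singly per well.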 Summed up: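 Dechorionated 5D embryos, one per well, static exposure 6–120 hpf, 28C, sealed and dark; final DMSO 0.64% (vol/vol). Brightfield binary scoring of mortality plus 18 endpoints; gain-of-signal fit versus DMSO baseline.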

A short description of experiment [11]: STM_H9_OrnithineISnorm_perc: Stemina devTOX quickPredict H9 human embryonic stem cell (hESC)-based Assay for Ornithine (ORN) Metabolite Biomarker, Normalized (AID 2283712; active = hit-call score of the fitted dose curve at least 0.9, where 1 is the maximum; inactive = score below 0.9;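 note: ornithine released into spent medium during last day measured by mass spectrometry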). The procedure, abridged: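 UPLC-HRMS readout: endogenous ornithine EIC area / 13C-ORN internal standard, then % of 0.1% DMSO median. H9 hESCs (pluripotent), 72h exposure, re-dosed with fresh media q24h; last 24-h spent media, deproteinized in 40% acetonitrile.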

Experiment [12] can be described thus: STM_H9_CystineISnorm_perc: Stemina devTOX quickPredict H9 human embryonic stem cell (hESC)-based Assay for Cystine (CYSS) Metabolite Biomarker, Normalized (AID 2283713; active = hit-call score of the fitted dose curve at least 0.9, where 1 is the maximum; inactive = score below 0.9). Summed up:
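UPLC-HRMS read-out: endogenous cystine peak area in spent medium, normalized to isotope-labeled internal standard and to median of 0.1% DMSO controls. Pluripotent H9 cells, 72h exposure, daily medium/compound replenishment; medium from last 24h sampled.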

For experiment [13], the system named is zebrafish Estrogen Receptor (ESR2B), gene 317733. Briefly: ATG_zfER2b_XSP1: Attagene TRANS-FACTORIAL Multi-Species (XSP1) HepG2 Assay for zebrafish Estrogen Receptor (ESR2B) (AID 2283773). Summed up:
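Multiplexed TRANS format in transfected HepG2 liver cells, chimeric NR-Gal4 from zebrafish ESR2B. 24 h dosing; medium contains 3 nM 6-alpha-fluorotestosterone. mRNA induction by RT-PCR/CE, positive direction vs DMSO.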

Experiment [14] concerns frog Estrogen Receptor (ESR2), gene 100174814. Briefly: ATG_frER2_XSP1: Attagene TRANS-FACTORIAL Multi-Species (XSP1) HepG2 Assay for frog Estrogen Receptor (ESR2) (AID 2283774). Summed up: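 HepG2, transient MRTU transfection (GAL4-UAS reporters, exogenous NR-Gal4 chimeras); 24 h compound exposure; 3 nM 6α-fluorotestosterone co-added; total RNA → RT-PCR → 6-FAM primer extension → HpaI → CE. Positive direction vs DMSO.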

Read-out in experiment [15]: HMG-CoA synthase (HMGCS2), HMGCS2 (gene 3158)
Briefly: CLD_HMGCS2_48hr: CellzDirect (CLD) Gene Expression Assay for HMG-CoA synthase (HMGCS2) at 48 hours (AID 2283711). The procedure, abridged:
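mRNA induction read by qNPA chemiluminescence, 48 h after dosing. Cultured primary human liver cells (two donor preparations) received fresh compound daily over two days against 0.2% DMSO vehicle; morphology-based cytotoxicity noted alongside.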

Experiment [16] can be described thus: STM_H9_OrnCyssISnorm_ratio: Stemina devTOX quickPredict H9 human embryonic stem cell (hESC)-based Assay for Ornithine (ORN):Cystine (CYSS) Ratio (AID 2283714). Summed up: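 UPLC-HRMS of spent media: ORN/CYSS ratio of internal-standard-normalized percentages, DMSO (0.1%) baseline. Pluripotent H9 hESCs, 72h exposure, daily re-dosing with fresh media; last 24h media collected.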

Molecules are shown by their SMILES. Results filed as inconclusive are left out. Some compounds were tested as several samples or in several runs, with calls that do not always agree. Active and inactive are the calls of the source. Rule for the calls, unless noted: active = hit-call score of the fitted dose curve at least 0.9, where 1 is the maximum; inconclusive = response in the unintended direction; inactive = score below 0.9.

zebrafish Estrogen Receptor (ESR1), esr1 (gene 259252), sequence (P57717 whole entry, looked up, the tested form may be a part): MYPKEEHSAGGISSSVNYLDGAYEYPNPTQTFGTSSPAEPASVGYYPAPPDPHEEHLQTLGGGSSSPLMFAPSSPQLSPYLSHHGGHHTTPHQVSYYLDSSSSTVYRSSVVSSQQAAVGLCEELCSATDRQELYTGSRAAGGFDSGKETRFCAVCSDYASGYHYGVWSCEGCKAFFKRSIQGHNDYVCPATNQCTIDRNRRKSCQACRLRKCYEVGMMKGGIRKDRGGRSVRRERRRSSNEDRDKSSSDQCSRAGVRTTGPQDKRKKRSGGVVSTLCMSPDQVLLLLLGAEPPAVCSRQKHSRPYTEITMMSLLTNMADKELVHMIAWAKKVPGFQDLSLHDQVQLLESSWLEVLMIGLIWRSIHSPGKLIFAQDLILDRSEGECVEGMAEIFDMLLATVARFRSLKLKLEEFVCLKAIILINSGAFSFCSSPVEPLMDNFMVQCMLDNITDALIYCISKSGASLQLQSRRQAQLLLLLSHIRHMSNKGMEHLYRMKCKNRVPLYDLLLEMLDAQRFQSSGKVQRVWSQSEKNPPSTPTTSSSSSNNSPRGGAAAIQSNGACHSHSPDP

Take `CNC(=O)CSP(=S)(OC)OC`: the outcome in experiment [1] was inactive.

As to `Oc1cc(Cl)ccc1Oc1ccc(Cl)cc1Cl`, the result in experiment [2], in [3], in [4], in [5] and in experiment [6] was inactive.

As to `CCC(C)Nc1c([N+](=O)[O-])cc(C(C)(C)C)cc1[N+](=O)[O-]` (centres undefined), the compound was called inactive in experiment [3].

For the compound `O=S(=O)(O)C(F)(F)C(F)(F)C(F)(F)C(F)(F)C(F)(F)C(F)(F)C(F)(F)C(F)(F)F`, the result in [4] was inactive. Further, the concentration at half-maximal activity (AC50) in experiment [5] is 1.02 µM (active); in experiment [7], 148 µM (active).

Take `CC1(C)C(C=C(Cl)Cl)C1C(=O)OC(C#N)c1ccc(F)c(Oc2ccccc2)c1` (centres undefined): the compound was classed as inactive in [7].

With `Oc1ccc(Cl)cc1Cc1ccccc1`, the result in [6] was inactive.

Consider `CNC(=O)Oc1cccc(N=CN(C)C)c1`, for which the result in experiment [8], in [9] and in experiment [10] was inactive.

On to `CN1CSC(=S)N(C)C1`, for which, in experiment [8], the result was inactive. Also, the AC50 in experiment [10] was 0.0296 µM (active).

With `CCC(C)(C)C(=O)OC1=C(c2ccc(Cl)cc2Cl)C(=O)OC12CCCCC2`, the call in experiment [8], in [9] and in [10] was inactive.

For `CCOCN(C(=O)CCl)c1c(C)cccc1CC`, the result in experiment [8], in experiment [11] and in experiment [12] was inactive. For the same compound, the AC50 in experiment [10] was 46 µM (active); in [13] it was 29.5 µM (active); in [14], 77.1 µM (active).

Consider `N#Cc1c(Cl)c(Cl)c(Cl)c(C#N)c1Cl`, for which the result in experiment [9] was inactive. Also, in experiment [10], the AC50 was 45 µM (active).

`N#CN`: the outcome in experiment [8] and in experiment [10] was inactive.

Turning to `Cc1[nH]c(=O)n(C(C)(C)C)c(=O)c1Cl`, the result in experiment [8], in [11], in experiment [12] and in experiment [10] was inactive.

Turning to `O=C1c2ccccc2C(=O)N1SC(Cl)(Cl)Cl`, the compound was called inactive in [8], in [9] and in [10].

For `CCS(=O)(=O)c1cccnc1S(=O)(=O)NC(=O)Nc1nc(OC)cc(OC)n1`, the compound was classed as inactive in experiment [8] and in experiment [9].

For the compound `CC[C@H](C)[C@H]1O[C@]2(C=C[C@@H]1C)C[C@@H]1C[C@@H](C/C=C(\C)[C@@H](O[C@H]3C[C@H](OC)[C@@H](O[C@H]4C[C@H](OC)[C@@H](O)[C@H](C)O4)[C@H](C)O3)[C@@H](C)/C=C/C=C3\CO[C@@H]4[C@H](O)C(C)=C[C@@H](C(=O)O1)[C@]34O)O2` (tested in a mixture with another compound), the outcome in experiment [9] was inactive. The half-maximal activity concentration (AC50) in experiment [10] was 8.55 µM (active).

For the compound `CNC(=O)Oc1ccccc1OC(C)C`, the result in [8], in [9] and in experiment [10] was inactive.

Regarding `O=[N+]([O-])c1c(Cl)c(Cl)c(Cl)c(Cl)c1Cl`, the compound was called inactive in experiment [8], in experiment [9] and in experiment [10].

`CCN(CC)C(=O)SCc1ccc(Cl)cc1`: the AC50 in experiment [8] is 20 µM (active). For the same compound, the call in [9] and in experiment [10] was inactive.

In the case of `ClC1C(Cl)C(Cl)C(Cl)C(Cl)C1Cl` (centres undefined), the result in experiment [8], in experiment [9] and in experiment [10] was inactive.

As to `CC(C)N(C(=O)COc1nnc(C(F)(F)F)s1)c1ccc(F)cc1`, the compound was classed as inactive in experiment [8], in experiment [9] and in experiment [10].

For the compound `CCc1ccc(C(=O)NN(C(=O)c2cc(C)cc(C)c2)C(C)(C)C)cc1`, in experiment [8], the AC50 was 3.53 µM (active). In addition, the result in [9] and in [10] was inactive.

As to `O=[N+]([O-])/N=C1\NCCN1Cc1ccc(Cl)nc1`, the result in experiment [8], in [9] and in experiment [10] was inactive.

On to `C[C@H]1[C@H](c2ccc(Cl)cc2)SC(=O)N1C(=O)NC1CCCCC1`, for which the compound was called inactive in [8] and in experiment [10]. The half-maximal activity concentration (AC50) in [9] was 0.000405 µM (active).

Consider `COc1nn(CSP(=S)(OC)OC)c(=O)s1`, for which the call in [8], in [9] and in experiment [10] was inactive.

Regarding `CCCN(CCOc1c(Cl)cc(Cl)cc1Cl)C(=O)n1ccnc1`, the AC50 in experiment [9] was 50 µM (active). Moreover, the call in [9], in experiment [10], in experiment [6], in experiment [13] and in experiment [14] was inactive.

With `CC1(c2ccc(Oc3ccccc3)cc2)OC(=O)N(Nc2ccccc2)C1=O` (centres undefined), the call in experiment [15] and in [10] was inactive. Moreover, the results for the AC50 in experiment [11], in experiment [12] and in experiment [16] were 4.54 µM (active), 2.42 µM (active) and 3.15 µM (active), respectively.

Take `COP(=S)(OC)Oc1ccc(SC)c(C)c1`: the result in [8], in experiment [9] and in [6] was inactive. The figures for the half-maximal activity concentration (AC50) in [13] and in experiment [14] were 66.9 µM (active) and 11.8 µM (active), respectively.

Consider `COP(=S)(OC)Oc1ccc([N+](=O)[O-])cc1`, for which, in experiment [8], the AC50 is 6.74 µM (active). For the same compound, the call in experiment [9], in experiment [10] and in [1] was inactive.

As for `COP(=O)(OC)OC=C(Cl)Cl`, the compound was classed as inactive in experiment [8] and in [10].

In the case of `OCCOc1ccccc1`, the compound was classed as inactive in experiment [8] and in [10].

Turning to `CCCN(CCC)c1c([N+](=O)[O-])cc(C(F)(F)F)cc1[N+](=O)[O-]`, the half-maximal activity concentration (AC50) was 3.27 µM (active) in experiment [8], 47.9 µM (active) in [7], 44.3 µM (active) in [13] and 33.1 µM (active) in experiment [14]. Also, the call in [9], in [10] and in [6] was inactive.
